Measured values: PubChem BioAssay AID588342 (National Center for Advancing Translational Sciences (NCATS), 2011)
The whole screen tested about 360,000 compounds, of which about 25,000 (6.9%) were called active. Where a call stands in place of a potency, no number is given. Inconclusive results (about 9%) are left out. The sample holds actives, similar compounds and a random draw of the others, so the mix is not that of the screen. Calls come from the whole dose curve; as a rule, active = well fitted inhibition curve with a large enough effect; inconclusive = small, poorly fitted or top-dose-only effect; inactive = flat fitted curve, though single readings scatter.

Molecular target: Luciferin 4-monooxygenase (Photinus pyralis) (UniProt P08659)
Assay: qHTS profiling assay for firefly luciferase inhibitor/activator using purifed enzyme and Km concentrations of substrates (counterscreen for miR-21 project); note: nearly all actives have a fitted effect of over 55% in size
Conditions: purified FLuc, luminescence inhibition; series mostly up to 57.5 µM
Summary of the method: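 Biochemical qHTS of compounds, final roughly 60 µM downward over six points, against 10 nM purified firefly luciferase using Km concentrations of substrates (10 uM D-luciferin, 10 uM ATP) in Tris acetate pH 7.5 buffer; luminescence output.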
Potency is the fitted concentration of half-maximal effect.

Sequence of Luciferin 4-monooxygenase (Photinus pyralis) (P08659 whole entry, looked up): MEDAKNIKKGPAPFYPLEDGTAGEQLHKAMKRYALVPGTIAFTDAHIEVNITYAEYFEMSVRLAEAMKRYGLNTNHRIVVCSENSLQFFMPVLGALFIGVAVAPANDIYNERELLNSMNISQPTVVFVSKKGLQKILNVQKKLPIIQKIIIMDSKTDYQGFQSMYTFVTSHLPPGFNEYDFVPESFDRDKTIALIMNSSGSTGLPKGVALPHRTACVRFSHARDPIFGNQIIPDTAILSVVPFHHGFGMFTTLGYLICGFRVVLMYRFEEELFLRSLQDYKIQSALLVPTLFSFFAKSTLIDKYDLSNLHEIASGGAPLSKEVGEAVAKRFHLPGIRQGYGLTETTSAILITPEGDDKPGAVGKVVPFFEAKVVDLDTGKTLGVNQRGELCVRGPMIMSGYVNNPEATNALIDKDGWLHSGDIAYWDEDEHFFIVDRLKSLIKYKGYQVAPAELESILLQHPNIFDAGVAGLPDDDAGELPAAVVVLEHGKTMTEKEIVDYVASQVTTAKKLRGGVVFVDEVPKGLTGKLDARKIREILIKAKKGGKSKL

SMILES	Potency
C/C(=N\NC(=O)CCn1nc(C)cc1C)C(C)(C)C	inactive
COc1ccccc1N=Cc1c(O)c2ccccc2oc1=O	1.9 µM (active)
CCOC(=O)c1cccc(NC(=O)c2cc(CN3CCCC3)on2)c1	inactive
Cc1ccc(-c2nnc(SCc3ccccc3C)o2)cc1	10.7 µM (active)
COc1ccc(C/C(C)=N/NC(=O)c2ccncc2)cc1	inactive
CCN(CC)C(=O)Oc1ccc(OC(=O)N(CC)CC)cc1	inactive
N=c1oc2ccccc2cc1C(=O)N/N=C/c1ccccc1	1.35 µM (active)
O=C(CN1C(=O)CCn2nc(-c3ccccc3)cc21)NCc1ccccc1	inactive
CCOC(=O)c1c(C)oc2ccc(N(C(=O)c3ccncc3)S(=O)(=O)c3ccc(CC)cc3)cc12	inactive
COc1ccc2[nH]c3ccc(OC)cc3c2c1	21.3 µM (active)
CCc1nc2ccc(C(=O)N3CCN(c4cc(Cl)ccc4C)CC3)cc2nc1CC	inactive
Cc1oc2ncn(CC(C)C)c(=O)c2c1C(=O)N1CCN(c2ccccc2F)CC1	inactive
CN1C(=O)/C(=C/c2ccco2)SC1=Nc1cccc(C(=O)O)c1	inactive
CN1C(=O)/C(=C\c2ccc(-c3ccccc3)o2)SC1=S	2.39 µM (active)
CCOc1ccc(CC(=O)NCCc2csc3nc(-c4ccccc4F)nn23)cc1	inactive
Cc1ccc(-n2ncc3c(=O)[nH]cnc32)c(C)c1	inactive
CCN(CC)CCn1c(/N=C/c2cc(Br)ccc2O)nc2ccccc21	inactive
CCOC(=O)c1ccc(NC(=O)CCS(=O)(=O)c2ccc(C)cc2)cc1	inactive
O=C(N/N=C/c1ccc2c(c1)OCO2)C(=O)N1CCCC1	15.1 µM (active)
Cc1ccc(NC(=O)c2ccc(Oc3ncccn3)cc2)cc1	15.1 µM (active)
O=C(NC(=O)c1ccccc1N1CCCCC1)Nc1ccc(Br)cc1	inactive
O=C(/C=C/c1ccc(Cl)cc1)Nc1ccc(Br)cn1	inactive
COc1cccc(-c2n[nH]c3c2C(c2cccc(O)c2)N(C)C3=O)c1 (configuration not stated)	inactive

SMILES	Potency
CN1CCN(CCNC(=O)Nc2ccccc2[N+](=O)[O-])CC1	inactive
CCCN(CCC)CCCNC(=O)Cn1cc2c(n1)-c1c(oc(C(=O)N3CCCC3)c1C)CC2	inactive
CCOC(=O)c1nc(Nc2ccc(C(=O)OC)cc2)c2ccccc2n1	inactive
C/C(N)=C(/C#N)C(=O)COC(=O)CNS(=O)(=O)c1ccc(C)cc1	inactive
CC1CN(C(=S)Nc2ccc(Br)cc2Cl)CC(C)O1 (configuration not stated)	inactive
COc1ccc2c(c1OC)C(=O)N(c1ncn[nH]1)C2	inactive
COc1ccccc1CNC(=O)CS(=O)(=O)c1cccc2nsnc12	inactive
COc1cc(NC(=O)c2nc3ccccc3nc2C)cc(OC)c1OC	inactive
Cc1ccc(-n2nnnc2CNC(=O)c2ccccc2C)cc1C	inactive
C/C(=C\c1ccco1)C1Nc2cccc3cccc(c23)N1	10.7 µM (active)
CC(OC(=O)c1ccc(NS(=O)(=O)c2ccc3[nH]c(=O)[nH]c3c2)cc1)C(=O)Nc1cccc(Cl)c1Cl (configuration not stated)	inactive
O=C(CSc1ccc(-c2ccc(Br)cc2)nn1)NCC1CCCO1 (configuration not stated)	15.1 µM (active)
O=C(Cc1ccsc1)N1CCN(S(=O)(=O)c2cc(C(F)(F)F)cc(C(F)(F)F)c2)CC1	inactive
CCOc1cccc(NC(=O)Cn2nc(-c3ccc4c(c3)OCCO4)ccc2=O)c1	inactive
Cc1c(NC(=O)c2cc(-c3ccc(Br)cc3)on2)c(=O)n(-c2ccccc2)n1C	inactive
CCn1c(C(=O)Nc2cc(Cl)ccc2C)cc2sc(Cl)cc21	inactive
O=C(CN1CCN(S(=O)(=O)c2cccc(Cl)c2)CC1)N1CCCCC1	inactive
Cc1cc(Cl)c2oc(C(=O)NC(C)c3ccncn3)c(C)c2c1 (configuration not stated)	inactive
Cc1c(C(=O)NCc2ccccc2Br)oc2ccc3c(c12)C(=O)CC(C)(C)O3	1.69 µM (active)
Cc1ccccc1CN1CCC(CNC(=O)c2c(C)oc3ncnc(N4CCCCC4)c23)CC1	inactive
O=C(CNC(=O)c1ccccc1Br)NNC(=O)c1cccs1	inactive
COc1ccc(N2CCN(C(=O)CCc3nc(-c4ccc(C)cc4)no3)CC2)cc1	inactive
COc1cc(OC)c(NC(=O)c2c3c(nn2C)-c2ccccc2SC3)cc1Cl	inactive

SMILES	Potency
Cc1ccc(CNC(=O)CSc2c3c(nc4cc(Cl)ccc24)CCCC3)cc1	inactive
NC(=O)COc1ccc(C23CC4CC(CC(C4)C2)C3)cc1	12 µM (active)
CCc1ccc(-c2cc3c(=O)n(CC(=O)NCCCN4CCN(Cc5ccccc5)CC4)nc(C)n3n2)cc1	8.49 µM (active)
Cc1cc(=O)oc(C)c1C(=O)NC1CC(C)(C)NC(C)(C)C1	inactive
COc1cn(CC(=O)Nc2cccc(C)c2C)c(CN2CCCCC2)cc1=O	inactive
Cc1ccsc1C(=O)NCCc1ccco1	21.3 µM (active)
CC(C)(C)C1CCc2c(sc3nc(SCC(N)=O)nc(N)c23)C1 (configuration not stated)	4.78 µM (active)
Cc1ccc(Cn2c(=O)n(-c3ccc(C)cc3)c(=O)c3c2c2cc(C)ccc2n3C)cc1	inactive
COc1ccc(NS(=O)(=O)c2cc(NC(=O)COc3ccccc3F)ccc2OC)cc1	inactive
CCOc1ccc(NC(=O)Nc2ccc(N(C)C(C)=O)cc2)cc1	inactive
Cc1cc(C)c2oc(C(=O)Nc3ccc(S(=O)(=O)Nc4nccc(C)n4)cc3)cc(=O)c2c1	inactive
Oc1ccccc1-c1nc2ccc(Cl)cn2c1Nc1ccc2c(c1)OCCO2	inactive
COc1ccccc1CNC(=O)COC(=O)CNS(=O)(=O)c1ccc(NC(C)=O)cc1	inactive
Nc1ccccc1Sc1cc(Cl)nnc1Cl	inactive
Cc1nc(Cl)c(C#N)c2c1CCCC2	inactive
Cc1ccc(-c2nn3c(=O)cc(CN4CCN(C(=O)Nc5cccc(C(F)(F)F)c5)CC4)nc3s2)cc1	inactive
COc1ccc2nc(C)cc(Nc3cccc(C(=O)O)c3)c2c1	inactive
CC1=C(c2ccc(C)c(C)c2)S(=O)(=O)NC1=NCc1ccccc1Cl	inactive
O=C(Nc1ccc(Cl)cc1)c1ccsn1	12 µM (active)
COc1ccccc1CNC(=O)C1CCN(C(=O)[C@@H]2Cc3ccccc3CN2)CC1	inactive
Cc1ccc(NC(=O)C(C)Sc2nnc(C3CC3)n2C2CC2)cc1S(=O)(=O)N1CCOCC1 (configuration not stated)	inactive
